# The entries come from a sample that favours hits as a whole.
# KDM5B inh: inhibitors of human KDM5B histone demethylase. Q9UGL1. KDM5B demethylase, FDH-coupled NADH fluorescence (FDH is formaldehyde dehydrogenase). Potency, µM (series often up to 57.7 µM), actives largely listed as inhibitors. hit rate 2.6% among 220,000; active means well fitted inhibition curve with a large enough effect; further: 0% is about no effect; nearly all actives have a fitted effect of over 70% in size
# Target sequence (Q9UGL1 whole entry, looked up): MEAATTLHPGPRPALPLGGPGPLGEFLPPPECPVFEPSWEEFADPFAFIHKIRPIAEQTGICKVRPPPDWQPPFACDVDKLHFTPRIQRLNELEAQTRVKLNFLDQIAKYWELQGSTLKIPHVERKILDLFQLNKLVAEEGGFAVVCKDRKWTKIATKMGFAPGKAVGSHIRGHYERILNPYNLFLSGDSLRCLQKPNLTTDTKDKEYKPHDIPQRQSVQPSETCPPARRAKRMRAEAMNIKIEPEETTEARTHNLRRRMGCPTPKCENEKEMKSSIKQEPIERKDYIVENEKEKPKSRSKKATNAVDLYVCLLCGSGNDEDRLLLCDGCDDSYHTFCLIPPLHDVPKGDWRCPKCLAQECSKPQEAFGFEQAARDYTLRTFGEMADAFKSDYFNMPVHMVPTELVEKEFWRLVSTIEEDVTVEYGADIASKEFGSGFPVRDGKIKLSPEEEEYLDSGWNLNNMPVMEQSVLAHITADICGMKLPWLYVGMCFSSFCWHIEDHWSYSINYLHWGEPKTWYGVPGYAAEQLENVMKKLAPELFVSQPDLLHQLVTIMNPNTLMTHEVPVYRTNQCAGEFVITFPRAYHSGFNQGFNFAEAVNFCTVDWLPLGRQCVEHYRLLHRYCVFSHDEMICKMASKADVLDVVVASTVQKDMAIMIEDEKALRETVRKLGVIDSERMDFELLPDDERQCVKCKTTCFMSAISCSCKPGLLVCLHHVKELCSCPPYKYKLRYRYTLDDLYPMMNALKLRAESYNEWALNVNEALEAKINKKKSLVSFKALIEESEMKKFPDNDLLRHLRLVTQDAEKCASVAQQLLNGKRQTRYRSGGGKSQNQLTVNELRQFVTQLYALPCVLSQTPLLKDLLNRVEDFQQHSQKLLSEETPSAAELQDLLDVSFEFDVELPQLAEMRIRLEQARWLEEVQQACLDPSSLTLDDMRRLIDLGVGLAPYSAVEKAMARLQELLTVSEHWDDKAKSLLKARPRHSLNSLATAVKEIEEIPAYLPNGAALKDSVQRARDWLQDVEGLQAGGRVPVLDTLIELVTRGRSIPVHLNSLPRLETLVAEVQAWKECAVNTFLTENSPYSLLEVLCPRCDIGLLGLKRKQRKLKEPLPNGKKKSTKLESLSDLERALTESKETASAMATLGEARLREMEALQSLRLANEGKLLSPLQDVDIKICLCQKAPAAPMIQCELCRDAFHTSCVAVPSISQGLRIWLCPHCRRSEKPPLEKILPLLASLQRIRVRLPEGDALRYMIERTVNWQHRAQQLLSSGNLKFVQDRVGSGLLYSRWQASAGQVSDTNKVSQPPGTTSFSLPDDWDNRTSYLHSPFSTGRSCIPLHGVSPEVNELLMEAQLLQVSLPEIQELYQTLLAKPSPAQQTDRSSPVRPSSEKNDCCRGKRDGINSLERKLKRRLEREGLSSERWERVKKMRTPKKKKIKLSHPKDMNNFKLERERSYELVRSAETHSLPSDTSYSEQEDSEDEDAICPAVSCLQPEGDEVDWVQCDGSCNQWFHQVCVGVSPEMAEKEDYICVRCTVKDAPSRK
#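 Measured: NADH fluorescence change, 30 min, RT. System: KDM5BΔAP 200 nM final, H3K4me3 peptide, α-KG, Fe(II), ascorbate, NAD⁺ plus FDH, pH 7.5 HEPES. Compounds: titrated, 10 min pre-incubation with enzyme.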
# The depositor's hits bear a star; i = inactive. Potency means the concentration at half of the fitted maximal effect.
SMILES,KDM5B inh
COc1ccc(OC)c(S(=O)(=O)n2cc(C)nc2-c2ccccc2)c1,i
COC(=O)c1cn(CC(=O)Nc2cccc(C(C)=O)c2)c2ccccc12,i
O=C(NCCc1csc(-c2ncccn2)n1)C1NCCc2[nH]cnc21 (centres undefined),i
O=C(NCc1cccnc1)[C@@H]1C[C@@H](O)CN1C1CCN(C(=O)c2ccsc2)CC1,i
COc1cc(OC)cc(-c2nc3ccc(-c4ccc(OC)c(OC)c4OC)cc3o2)c1,25.1µM*
CCc1cccc(OCc2ccc(C(N)=O)cc2)c1,i
CC(C)NC(=O)c1cn(-c2ccccc2)nc1-c1cccnc1,i
CCNC(=O)c1ccc2c(c1)C1(CCN(CC3CC3)C1)CN2Cc1ccccc1 (centres undefined),35.5µM*
CCn1ccc(C(=O)N2CCCCCCNC(=O)CC2)n1,i
O=C(c1ccccc1)N1CCn2c(nnc2C2CCCNC2)C1 (centres undefined),i
Cc1ccn2c(C(=O)N3CCCn4nc(C(O)CO)cc4C3)nnc2n1 (centres undefined),31.6µM*
CC(=O)Nc1ccc2nnc(-c3ccc(C(=O)N4CCCCCC4)cc3)n2c1,14.1µM*
O=C(Nc1ccc(=O)n2c1[C@@H]1C[C@@H](CN(C(=O)Nc3ccc(F)cc3)C1)C2)c1ccc2c(c1)OCO2,i
CCOC(=O)C1CCN(C(=O)c2cn(-c3ccccc3)nc2-c2ccc(Cl)cc2)CC1,i
COc1cccc(-c2noc(-c3nc(-c4ccc5c(c4)OCO5)no3)n2)c1OC,i
CC(C)C[C@@H]1N[C@H](C(=O)N2CCN(C)CC2)Cc2cn(Cc3ccccn3)c3cccc1c23,i
Cc1cc(-n2c(C)cc(C(=O)CSc3nnc(COc4ccccc4Cl)n3C)c2C)no1,i
O=C1CN(CC(=O)Nc2ccc(Cl)cc2)CCN1,i
CC1CCN(CCNC(=O)C2CCN(CC(F)(F)F)CC2)CC1,i
O=Cc1ccc(-c2ccccc2Br)o1,i
COc1ccc(OC)c(CN2CCNc3cc(-c4ccnc(C)c4)ncc3C2)c1,i
CC(=O)c1c(C)nn(CCC(=O)N[C@@H]2CCNC[C@H]2O)c1C,i
COc1ccccc1CC(=O)NCc1nnc2ccc(-c3ccc(C)c(C)c3)nn12,31.6µM*
CCN1CC2(CCN(C(=O)c3cnc4c(O)cccn4c3=O)CC2)OC1=O,31.6µM*
COc1ccc(CN2Cc3[nH]cnc3C[C@H]2C(=O)NCc2ccccc2)c2ccccc12,39.8µM*
SMILES,KDM5B inh
CNc1sc2c(c1C#N)CCCC2,i
Cc1ccc(C)c(S(=O)(=O)N2CCN(C(=O)Cc3c(C)nn(C)c3C)CC2)c1,i
CCN(CC)CCCN(C)C(=O)Cn1nc(Cc2ccncc2)c2ccccc2c1=O,i
C=CCN1C(=O)COc2ccc(NC(=O)c3cc(=O)c4ccc(C)c(C)c4o3)cc21,i
CN1CCC(N(C)S(=O)(=O)c2ccc(NC(=O)c3cc4c(F)cccc4s3)cc2)CC1,i
COCCNC(=O)C1CCCN(c2nc3ncccc3o2)C1 (centres undefined),28.2µM*
COc1ccc(-c2cc(N3CCC(NC(=O)c4ccccc4)CC3)n[nH]2)cc1,i
OCC1CN(c2ccncn2)CC12CCN(Cc1cc(F)c(F)c(F)c1)CC2 (centres undefined),i
O=C1NCCN2CC3(CCN(C(=O)c4ccco4)CC3)CC12 (centres undefined),28.2µM*
Cc1cccc(CN2CC=C(C(=O)O)CC2)c1,i
CC1=C[C@@H](CN2CCN(c3ccccn3)CC2)[C@H](C(C)C)C[C@H]1Cc1nnc(-c2ccc([N+](=O)[O-])cc2)o1,i
CCOc1ccc(-c2cc(C(=O)N3CCN(c4ncccn4)CC3)c3ccccc3n2)cc1,i
COc1ccc(C2NC(=O)N(Cc3nc(C4CCCCC4)no3)C3=C2C(=O)OC3)cc1 (centres undefined),i
Cc1cc(C(=O)NC2CCN(Cc3ccccc3)CC2)c2c(C)nn(-c3cccc(F)c3)c2n1,i
COc1ccc(-c2ccnc(N[C@H]3CO[C@H]4[C@@H]3OC[C@@H]4NC(=O)c3ccc4c(c3)OCO4)n2)cc1,i
O=C(Nc1nc2ccc(F)cc2s1)c1cc(=O)c2ccccc2o1,i
CC(C)C(=O)NC(NC(=O)C(C)C)c1cc(Br)ccc1F,i
O=C(O)CCCC(=O)N[C@H]1CO[C@H]2[C@@H]1OC[C@@H]2Nc1nccc(-c2ccc3c(c2)OCO3)n1,28.2µM*
COc1ccc(C(=O)Nc2ccc3oc(-c4ccccc4)cc(=O)c3c2)cc1,i
COc1ccc(-c2cc(C(=O)NCCc3cnc[nH]3)c3c(c2)N(C)CCO3)cn1,28.2µM*
Fc1ccc(-c2cccc(CN3CCOCC3)c2)c(Cl)c1,i
O=C(NC1CCCCC1)c1cc(-c2ccc(Cl)cc2)nc2ccccc12,i
Cc1cc(N2CCOCC2)nc2ccc(NC(=O)NCC(C)C)cc12,i
CCS(=O)(=O)N1CCC(C(=O)Nc2ccc(OC)c(OC)c2)CC1,i
Cc1cc(C(=O)N[C@@H]2CN(c3ccncn3)C[C@H]2CN(C)C)n[nH]1,i
SMILES,KDM5B inh
Cc1c(C(=O)NC2=NCCS2)oc2c(Cl)cccc12,i
CCNCc1ccc(-c2ccc(F)c(Cl)c2)o1,i
O=C(c1nc(-c2ccc(Cl)cc2Cl)c2ccccn12)N1CCOCC1,89.1µM*
O=C(c1ccc(F)cc1)N1CC2CC(C1)[C@H]1CCCC(=O)N1C2 (some centres undefined),i
O=C(O)CO[C@@H]1COCC[C@H]1NC(=O)c1ccccc1-c1ncn[nH]1,i
FC(F)(F)c1ccc(N2C3CCC2CN(Cc2ccc(Cl)cc2)C3)cc1,i
CN(C)c1cccc(-c2cnc(NC(=O)c3ccncc3)c3c2CCO3)c1,i
CCc1nc2c(=O)n(CC(=O)NCc3ccc(Br)cc3)nc(C)c2s1,i
O=C(COc1ccccc1)N1CCC(Oc2cnc3c(ccn3-c3cncnc3)c2)CC1,i
CN1C(=O)c2ccc(NC(=O)C[C@H]3NC(=O)c4ccccc4NC3=O)cc2C1=O,25.1µM*
O=C(c1ccc(CNc2nccc(-c3cccnc3)n2)cc1)N1CCCCC1,28.2µM*
Cc1nn(Cc2ccccc2)c(C)c1NC(=O)Nc1cccc(Cl)c1,i
CC(C)C(=O)Nc1ccc2c(c1)nc1n2CCOC1,i
O=C(Nc1c(NC2CCCC2)c2ccccc2oc1=O)c1ccc(Br)o1,i
Cc1nn(C)c(C)c1C(=O)N[C@@H]1CN(c2ncccn2)C[C@H]1CO,20µM*
Cc1cc(=O)oc2cc(Br)ccc12,i
O=c1c2c(n(Cc3cccnc3)n1CCc1ccccc1)CN(CC1CCOC1)CC2 (centres undefined),35.5µM*
CC(Cn1cccn1)NC(=O)N1CCN(Cc2cccnc2)CC1 (centres undefined),i
Cc1ccc2oc(C(=O)Nc3cccc(C(F)(F)F)c3)cc(=O)c2c1,i
O=C(c1ccco1)N1CCC(N2CCCC(C(=O)N3CCCC3)C2)CC1 (centres undefined),i
CN(C)C(=O)c1ccc2cncn2c1,31.6µM*
COc1ccc(C(=O)N[C@H]2CO[C@H]3[C@@H]2OC[C@@H]3n2nnnc2-c2ccc3c(c2)OCO3)cc1,i
Cn1nc(C(=O)Nc2ccc3c(c2)OCCO3)c2ccccc2c1=O,i
O=C(/C=C/c1ccc(Br)cc1)N(C1CCCCC1)C1CCCCC1,i
CC(=O)c1c(C)[nH]c(C(=O)C(C)OC(=O)c2cc(F)cc(F)c2)c1C (centres undefined),i
O=C(NCC1CC1)c1ccnc(-c2nnc3ccc(Nc4ccccc4)nn23)c1,i

# Assay outcomes (PubChem BioAssay)
